Only some compounds are listed: those with a hit (about 6.2% of all), similar ones and a draw of the others.
KB-V1 cytotox: qHTS assay for MDR1-selective chemotherapeutics: Primary screen using the drug-selected MDR subline cells KB-V1 | KB-V1 MDR cells viability, CellTiter-Glo, 72 h | Potency, µM (titrated, usually from 46.1 µM), hits mostly cytotoxic | 400,000 compounds, 3.4% hits; note: % is set by controls: 0 for no effect and ±100 for the full control effect; nearly all actives have a fitted effect of over 60% in size
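qHTS viability screen in drug-selected KB-V1 MDR cells: 72 h compound treatment at 37 degrees C, ATP luminescence end point.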
ATXN2 expr inh: Primary qHTS for Inhibitors of ATXN expression; HEK-293 ATXN2-luciferase reporter, luminescence, 24 h; Potency, µM (top dose mostly 57 µM), without a hit: at the highest dose activity change, negative = inhibition, actives largely listed as inhibitors; 360,000 compounds, 0.72% hits; note: % is set by controls: 0 for no effect and ±100 for the full control effect; nearly all actives have a fitted effect of over 55% in size
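qHTS (up to 57 uM final) was run with 24 h compound exposure of reporter cells at 37 °C. Each well was multiplexed: SteadyGlo luminescence measured ATXN2-luciferase expression after a fluorogenic Gly-Phe-AFC viability readout (25 uM final).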
HT1080 IDH1KD tx: qHTS for induction of synthetic lethality in tumor cells producing 2HG: qHTS for the HT-1080-IDH1KD cell line; 360,000 compounds, 2% hits; AID 686971, 2013; Potency, µM (top dose mostly 46.1 µM), without a hit: at the top dose activity, negative = toxicity, most hits filed as cytotoxic; HT-1080 IDH1 knockdown viability, ATP luminescence, 48 h;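 note: 0% = DMSO wells and -100% = cell-free medium wells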
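HT-1080-IDH1KD cells (IDH1 knocked down), 750/well in RPMI with 5% FBS, treated with compound 48 h at 37 degrees C. Viability by CellTiter-Glo luminescence, normalised to DMSO and no-cell wells; concentration-response curves classed.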
KB-3-1 cytotox: qHTS assay for MDR1-selective chemotherapeutics: Primary screen using the parental adenocarcinoma cell KB-3-1; KB-3-1 viability, CellTiter-Glo ATP luminescence, 72 h; Potency, µM (top dose mostly 46.1 µM), usual class: cytotoxic; 400,000 compounds, 1.4% hits; AID 1347075, 2019; note: % is set by controls: 0 for no effect and ±100 for the full control effect; nearly all actives have a fitted effect of over 60% in size
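Here the drug-naive KB-3-1 line serves as comparator for MDR sub-line selectivity; cells received compound titrations, 72 h at 37 °C, then CellTiter-Glo readout.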
ATXN viability: Viability Counterscreen for Primary qHTS for Inhibitors of ATXN expression. 400,000 compounds, 0.49% hits. AID 651635, 2014. Potency, µM (highest dose often 56.7 µM), actives largely listed as cytotoxic. S2 cells (HEK-293 line with an ATXN2-luciferase reporter) viability, CellTiter-Fluor protease fluorescence, 24 h; note: nearly all actives have a fitted effect of over 40% in size
HT1080NT lethal: qHTS for induction of synthetic lethality in tumor cells producing 2HG: qHTS for the HT-1080-NT fibrosarcoma cell line | HT-1080-NT fibrosarcoma viability, CellTiter-Glo ATP luminescence, 48 h | Potency, µM (highest dose often 46.1 µM), for inactives: at the top dose activity, negative = less viability, actives largely listed as cytotoxic | 360,000 compounds, 1.6% hits;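 note: NT is the 2HG producing partner of a matched IDH1 knockdown line; 0% = DMSO-treated cells and -100% = media-only wells without cells; nearly all actives have a fitted effect of over 55% in size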
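Luminescent CellTiter-Glo readout after 48 hours of compound exposure at 37 degrees C defined viability of HT-1080-NT cells. Activity was normalized to DMSO wells and cell-free media wells; concentration-response curves were fitted and assigned curve classes.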
* = called active by the depositor; i = inactive; ? = inconclusive; / = no result given; [ ] = remark or other dose. Calls come from the whole dose curve; as a rule, active = well fitted curve in the direction sought with a large enough effect; inconclusive = small, poorly fitted or top-dose-only effect, or another doubt; inactive = no such curve, though single readings can be large; an effect the other way counts as inactive or inconclusive. Potency is the fitted concentration of half-maximal effect.

SMILES	KB-V1 cytotox	ATXN2 expr inh	HT1080 IDH1KD tx	KB-3-1 cytotox	ATXN viability	HT1080NT lethal
NC(=S)NN=Cc1nccc2ccccc12	i	?	?	?	?	4.1µM*
CC1C(=O)C(C)C(c2cc(Br)ccc2O)NC1c1cc(Br)ccc1O (stereo not given)	?	?	?	?	?	13µM*
CCCN(CCC)CCNC(=O)c1cc2c(-c3ccc(Cl)cc3)nn(C)c2s1	i	?	-14%	16µM*	?	-18%
COc1ccccc1N(C)S(=O)(=O)c1ccc(C(=O)Nc2ccc3nc(C)sc3c2)cc1	23µM*	?	-27%	?	?	-12%
O=C(CN1C(=O)c2ccccc2S1(=O)=O)c1ccc(Cl)cc1Cl	i	2µM*	0%	i	i	10%
COc1ccc(Cl)cc1NC(=O)CN1c2ccccc2S(=O)(=O)c2ccccc21	i	10%	/	i	i	/
CCN(CC(=O)Nc1ccccc1SC)Cc1nc2ccccc2c(=O)[nH]1	i	-19%	-7%	i	i	0%
Cc1cc(C)n(-c2cccc(C(=O)NCC3Cc4cccc(-c5cccnc5)c4O3)c2)n1 (stereo not given)	/	/	/	/	i	/
CN(Cc1ccccc1)Cc1cc(=O)oc2ccccc12	9.2µM*	25%	0%	i	i	-2%
NC[C@H](Cc1ccccc1)NCCCCC1CCCCC1	i	-12%	7%	i	i	0%
O=C(c1cccc(N2C(=O)C3CC=CCC3C2=O)c1)N1CCCCCC1 (stereo not given)	?	8%	-9%	i	i	9%
Cc1ccc(OCC(=O)N2CCc3ccccc32)c([N+](=O)[O-])n1	i	6%	18%	23µM*	i	18%
Cc1cc(/C=C2\C=Cc3ccccc32)cc(C)c1[N+](=O)[O-]	i	/	/	i	/	/
CCOC(=O)C1CCCN(C(=O)Cc2ccc(OC)c(OC)c2)CC1 (stereo not given)	21µM*	7%	3%	?	?	12%
CC(C)(C)NC(=O)[C@H]1CC[C@H]2[C@@H]3CC=C4C=C(C(=O)O)CC[C@]4(C)[C@H]3CC[C@]12C	/	/	/	/	i	/
CCN(CC)c1ccc2cc(C(C)=O)c(=O)oc2c1	i	14%	16%	i	i	3%
COc1ccc(NC(=S)c2ccncc2)cc1	18µM*	-14%	-8%	?	i	12%
Cc1cccc(-c2nc3ccccc3n2Cc2ccccc2)c1	i	?	/	i	?	/
O=C(C1CCN(S(=O)(=O)c2cccnc2)CC1)N1CCN(c2cccc(Cl)c2)CC1	6.5µM*	-24%	-3%	?	i	-2%
COc1cc(C#Cc2c(-c3cncn3C)n(C)c3ccc(-c4cnc(OC)nc4)cc23)cc(OC)c1	?	20µM*	?	?	i	?
Cc1ccc(SCc2c(C#N)c3ccccc3n2C)cc1	i	27%	1%	i	i	17%
CCOc1c(Cl)cc(/C=N/NC(N)=S)cc1OC	7.3µM*	/	2%	i	i	1%
N#Cc1nc(N2CCCCC2)nc(N(c2ccccc2)c2ccccc2)n1	i	/	/	i	/	/
CC=C1NC(=O)[C@H]2CSSCCC=C[C@H](CC(=O)N[C@H](C(C)C)C(=O)N2)OC(=O)[C@H](C(C)C)NC1=O	/	5%	/	/	/	/
COc1ccc(CNC(=O)c2ccc(S(=O)(=O)N3CC(C)CC(C)C3)cc2)cc1OC (stereo not given)	7.3µM*	-24%	-8%	i	i	-4%
SMILES	KB-V1 cytotox	ATXN2 expr inh	HT1080 IDH1KD tx	KB-3-1 cytotox	ATXN viability	HT1080NT lethal
CSc1n[nH]c(-c2sccc2OCc2ccc(C)cc2)n1	16µM*	-12%	7%	i	i	-2%
COc1ccc(/C=C/C(=O)c2c(C)cc(C)[nH]c2=O)c2ccccc12	i	?	12µM*	?	?	?
CCOC(=O)C1=C(C)N(c2ccccc2)C(=O)/C1=C\c1cccs1	18µM*	2%	5%	i	i	-1%
COC(=O)c1ccc(NC(=O)c2c(NCc3cccc(F)c3)sc3c2CCCC3)cc1	i	?	/	i	?	/
Cc1ccc(Cl)cc1NC(=O)Nc1nnc(N(C)Cc2ccccc2)s1	i	/	/	i	/	/
CCOc1ccc(CN(C(=O)c2oc3ccccc3c2C)C2CCS(=O)(=O)C2)cc1 (stereo not given)	9.2µM*	3%	?	i	?	-7%
O=C(NCc1ccc(F)cc1)c1ccc2c(c1)N(Cc1c(F)cccc1Cl)C(=O)CS2	?	1%	/	i	?	/
O=C(CCN1C(=O)c2ccccc2S1(=O)=O)Nc1cc(Cl)ccc1Cl	i	3%	7%	i	i	-2%
C=CCC[C@@H](Cc1ccc(F)cc1)C(=O)OC[C@@H](NC(=O)[C@@H](CC=C)CC(=O)N[C@@H](CO)Cc1ccccc1)C(C)(C)C	?	?	?	?	22µM*	?
O=C(/C=C/c1ccccc1)Nc1ncn[nH]1	i	?	7.9µM*	i	?	11µM*
COC(=O)C1=C(C)N(Cc2ccccc2)C(=NCc2cccc(Cl)c2)N[C@H]1c1ccccc1	i	?	-14%	i	35µM*	-12%
Cc1cccc(/C=N/NC(=O)c2ccccc2OCc2cccc(Br)c2)n1	i	?	?	i	?	-10%
O=C(/C=C/c1cccc([N+](=O)[O-])c1)n1cnc2ccccc21	?	?	2.6µM*	?	/	?
O=C(/C(=C/c1ccc(Cl)cc1)c1nc2ccccc2[nH]1)c1cccs1	?	?	16µM*	i	3.5µM*	16µM*
O=C(N/N=C/c1ccccc1)NC1CCCCC1	16µM*	67%	10%	i	i	7%
CCOC(=O)c1cccc(NC(=O)COc2ccc([N+](=O)[O-])cc2)c1	23µM*	-9%	5%	i	i	5%
CCOc1ccc(C2C(C#N)=C(C)NC3=C2C(=O)c2ccccc23)cc1 (stereo not given)	?	?	-12%	i	i	10%

Source: PubChem
